Screening results from PubChem.
Beta apoptosis: inhibitors of cytokine-induced beta cell apoptosis, primary screen, luminescence; INS-1E cytokine-induced death, ATP luminescence, 48 h; percent of positive-control rescue, neutral wells zero; protection from apoptosis, % (concentration not given with the values); 0.8% of 300,000 active;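 active means Every replicate reaches about 75%, or at least half do and their mean reaches it too, limit read from the data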;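 further: higher means more ATP so stronger rescue from cytokine killing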
Mdm2 MdmX PPI: inhibitors of human Mdm2-MdmX association, primary screen, cell-based, luminescence, split luciferase, SaOS-2, uHTS. 3% of 330,000 active. Protein Mdm4 (Homo sapiens) + E3 ubiquitin-protein ligase Mdm2 (Homo sapiens), …. SaOS-2 split-luciferase Mdm2/MdmX complementation. inhibition, % at 8 µM;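 active means inhibition of at least 50% at 8 µM in the primary screen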
NTR1 agonist: agonists of human NTR1, primary screen, imaging, U2OS cells, beta-arrestin-GFP, high content. NTR1-U2OS beta-arrestin-GFP spot imaging, agonist mode. activation, % at 20 µM. 0.17% of 330,000 active. AID 493036, 2011;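 active means activation at or above 40% of the spot to cytoplasm intensity ratio, with at least 20 cells analyzed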
Target sequence (P30989 whole entry, looked up): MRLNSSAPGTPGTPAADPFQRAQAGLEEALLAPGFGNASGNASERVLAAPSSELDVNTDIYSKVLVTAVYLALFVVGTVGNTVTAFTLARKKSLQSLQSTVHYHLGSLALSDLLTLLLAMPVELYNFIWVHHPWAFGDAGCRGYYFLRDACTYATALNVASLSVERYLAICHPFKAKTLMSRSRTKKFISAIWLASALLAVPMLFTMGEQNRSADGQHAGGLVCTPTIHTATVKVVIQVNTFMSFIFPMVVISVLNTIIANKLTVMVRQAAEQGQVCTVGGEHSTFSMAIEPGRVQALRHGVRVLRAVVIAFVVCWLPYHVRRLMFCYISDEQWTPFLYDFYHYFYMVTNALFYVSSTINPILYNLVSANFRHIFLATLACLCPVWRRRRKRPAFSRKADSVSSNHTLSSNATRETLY
A1 inh: caspase 3/7 activation in MEF A1-2A-BIM cells, primary screen, A1 inhibitor project, cell-based, luminescence, HTS; 0.066% of 330,000 active; Caspase-Glo 3/7 luminescence, 3 h; percent of clofoctol response, vehicle zero; caspase activation, % (no concentration beside the values);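 active means over half of replicate activation scores above 10%, or exactly half above 10 with the replicate mean above 10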
Jurkat NFkB inh: inhibitors of induced NF-kB luciferase reporter, primary screen, TCR NF-kB activation inhibitor project, cell-based, luminescence, uHTS. Jurkat, PMA/ionomycin-induced NF-kB luciferase reporter. inhibition, % at 4 µM. 0.53% of 330,000 active; in the data active means inhibition above about 50%
697 NFkB inh: inhibitors of PMA/ionomycin-induced NF-kB reporter, 697 cells, primary screen, B-cell NF-kB inhibitor project, cell-based, luminescence, uHTS. 697 B-cell NF-kB luciferase reporter, 16 h. inhibition, % at 4 µM. 0.33% of 330,000 active. AID 435022, 2010; in the data active means inhibition above about 35%
Mdm2-MdmX conf: Mdm2-MdmX complex disruptors, retested hits, confirmation, luminescence, single concentration; 55% of 10,000 active; inhibition, % at 8 µM; Mdm2-MdmX binding, luminescent assay; shares compounds with Mdm2 MdmX PPI; in the data active means inhibition above about 40%
Full FLuc ctr: full-length luciferase signal inhibition, confirmation, counter-screen for Mdm2/MdmX interaction inhibitor project, cell-based, single concentration, SaOS-2; inhibition, % at 8 µM; 77% of 6,200 active; shares compounds with Mdm2 MdmX PPI; SaOS-2 full-length luciferase counterscreen, luminescence;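 active means mean inhibition at 8 µM reaching about 37%, which flags the compound as non-specific, limit read from the data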;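 further: p53-null SaOS-2 cells with luciferase driven by a doxycycline-inducible promoter; compound on cells about two nights before reading with doxycycline added after day one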
Each line names hits and unclear results; the compound was inactive in the other large screens (follow-up assays come after a bar, where shown). Shown are actives, neighbours in structure and some others; about 3.8% of the full set was active somewhere.

CCCCOc1ccc2ccccc2c1C=O	none
CCN(CC)c1ccc(/C=c2\sc3nc4ccccc4n3c2=O)c(O)c1	none (no result: Beta apoptosis, A1 inh)
COc1cc(C(=O)NCCOc2cc(C)cc(C)c2)cc(OC)c1OC	none
C=CCNc1oc(-c2cccc(F)c2)nc1C#N	none (no result: Beta apoptosis, A1 inh)
Cc1ccc(NC(=O)CN(C)C(=O)Cc2c[nH]c3ccccc23)cc1	none
Cc1ccc(NC(=O)Cc2cc(C(=O)O)c3ccccc3n2)c(C)c1	Mdm2 MdmX PPI 81.9 | Mdm2-MdmX conf 58.8 | Full FLuc ctr 40.3
Cc1ccc(S(=O)(=O)N2CCN(c3ccc(S(=O)(=O)N4CCOCC4)cn3)CC2)cc1	Mdm2 MdmX PPI 65.9 | Mdm2-MdmX conf inactive
COc1ccc(O)c(/C=N/NC(=S)NCCc2ccccc2)c1	none
COc1cc(OC)c2c(-c3cccc(-c4ccc(C(C)=O)cc4)c3)cc(=O)oc2c1	Mdm2 MdmX PPI 69 (no result: Beta apoptosis, A1 inh, Jurkat NFkB inh) | Mdm2-MdmX conf 68 | Full FLuc ctr 71
CC(=O)N1CCN(c2ccc(NC(=O)c3ccc4c(c3)OCCO4)cc2Cl)CC1	none
O=C1/C(=C/c2ccc(F)cc2)SC(=S)N1CC(=O)N1CCCCC1c1cccnc1 (centres undefined)	Mdm2 MdmX PPI 74 | Mdm2-MdmX conf inactive
C=C(C)COc1ccc(-c2[nH]ncc2-c2ccc(OC)cc2)c(O)c1	Mdm2 MdmX PPI 63 | Mdm2-MdmX conf 65 | Full FLuc ctr inactive
CCCCCCN(C(=O)CCCCCN1C(=O)NC(c2ccc(-c3ccccc3)cc2)C(C(=O)OCc2ccccc2)=C1C)C(C(=O)NCCCC)c1ccc(O)c(C(=O)OC)c1 (centres undefined)	none (no result: Beta apoptosis, A1 inh)
COC(=O)c1sccc1NC(=O)c1ccc(C(C)C)cc1	none
CC(C)CC(NC(=O)c1ccc(Cl)cc1)C(=O)OCC(=O)c1ccc2c(c1)NC(=O)CO2 (centres undefined)	Mdm2 MdmX PPI 95, A1 inh 15 | Mdm2-MdmX conf 94 | Full FLuc ctr inactive
CC(C)(CNC(=O)CCNC(=O)c1ccc(Br)cc1)N1CCOCC1	none
CN(C)c1ccc(/C=C(/NC(=O)c2ccccc2Cl)C(=O)NCCN2CCOCC2)cc1	none
CCN(CC)c1ccc(/C=N/NC(=O)CNC(=O)C2COc3ccccc3O2)c(O)c1 (centres undefined)	Beta apoptosis 99, Mdm2 MdmX PPI 77 | Mdm2-MdmX conf 76 | Full FLuc ctr inactive
C[C@H](NC(=O)c1nc[nH]c1C(=O)NC(c1ccccc1)c1ccccc1)C(=O)OCc1ccccc1	none
CCOc1ccc(S(=O)(=O)NCCC(=O)NC(C)CCc2ccccc2)cc1 (centres undefined)	none
O=C(Nc1cnccn1)Nc1ccccc1Cl	none
O=C(N/N=C/c1cccn1-c1ccc(O)cc1)c1cccc2ccccc12	Mdm2 MdmX PPI 64 | Mdm2-MdmX conf inactive
NC(=O)c1ccc(N2CCN(c3ccccc3O)CC2)c([N+](=O)[O-])c1	none
O=C(O/N=C(\c1ccccc1)c1ccccn1)c1cccc2ccccc12	Mdm2 MdmX PPI 87 | Mdm2-MdmX conf inactive
C=CCOc1ccccc1/C=N/NC(=O)c1ccc(Cl)cc1Cl	none
COc1ccc(NS(=O)(=O)c2ccc3ccccc3c2)c2ncccc12	Mdm2 MdmX PPI 92 | Mdm2-MdmX conf 88 | Full FLuc ctr 37
Brc1ccc(/C=N/Nc2ncnc3c2cnn3Cc2ccccc2)cc1	Mdm2 MdmX PPI 95 | Mdm2-MdmX conf 48 | Full FLuc ctr 68
CC(C)=CCc1cc(-c2oc3cc(O)cc(O)c3c(=O)c2O)ccc1O	none
CCOC(=O)c1nc(NNC(=O)c2ccc([N+](=O)[O-])cc2)sc1C	Beta apoptosis 103.3, Mdm2 MdmX PPI 57.5 | Mdm2-MdmX conf 45.6 | Full FLuc ctr inactive
O=C(Nc1ccc(N2CCCCC2)cc1)c1ccc([N+](=O)[O-])o1	none
COc1ccccc1NC(=O)Cc1nnc(SCC(=O)Nc2nccs2)n1C	none
O=C1OC(c2ccc(F)cc2)=C/C1=C\c1ccc([N+](=O)[O-])o1	Mdm2 MdmX PPI 74.4 | Mdm2-MdmX conf inactive
C=CCS(=O)(=O)c1nc2ccccc2s1	Mdm2 MdmX PPI 62.5 | Mdm2-MdmX conf inactive | Full FLuc ctr 42.2
COc1ccc(CCNC(=O)CCCOc2cc(=O)n(C)c3ccccc23)cc1OC	none
O=C(Oc1c(CN2CCOCC2)cc(Cl)c2cccnc12)c1ccccc1Cl	none
COc1ccccc1-c1cc(C(F)(F)F)nc(S(=O)(=O)CCCC(=O)NCc2ccc(F)cc2)n1	Mdm2 MdmX PPI 98.5 | Mdm2-MdmX conf 90.0 | Full FLuc ctr 50.8
CCN(C(=O)COC(=O)c1c2c(nc3ccccc13)/C(=C/c1ccccc1)CC(C)C2)C1CCS(=O)(=O)C1 (centres undefined)	Mdm2 MdmX PPI 53 | Mdm2-MdmX conf 52 | Full FLuc ctr 55
Cc1nc2sc3c(c2c(=O)n1N)CCC3	none
CCc1ccccc1NC(=O)C1CCN(S(=O)(=O)c2ccc3c(c2)N(C(C)=O)CCO3)CC1	none
Cn1nc(C(F)(F)F)c(-c2ccc(F)cc2)c1NC(=O)c1ccco1	none (no result: Beta apoptosis)
Cc1ccc(NC(=O)c2cc(C(=O)c3cc(Cl)ccc3O)cn(-c3ccc(C)cc3)c2=O)cc1	Mdm2 MdmX PPI 88 | Mdm2-MdmX conf 86 | Full FLuc ctr 44
CCCCN(CC)CCNC(=O)c1cc2c(=O)n(CC)c3ccccc3c2s1	Mdm2 MdmX PPI 73 | Mdm2-MdmX conf 52 | Full FLuc ctr 66
CCOC(=O)N1CCN(C(=O)c2ccc(Cn3c(=S)[nH]c4cc5c(cc4c3=O)OCO5)cc2)CC1	none
COc1ccc(Cl)cc1NC(=O)CSc1nc2ccsc2c(=O)n1CC1CCC(C(=O)O)CC1 (centres undefined)	none
Cc1cccc(C(=O)N[C@H](C(=O)Nc2ncc(C)s2)C(C)C)c1	Beta apoptosis 76, Mdm2 MdmX PPI 68 | Mdm2-MdmX conf 64 | Full FLuc ctr 99
COc1ccc(-c2n[nH]c(C(F)(F)F)c2-c2cc3ccccc3o2)c(O)c1	Mdm2 MdmX PPI 80.6 | Mdm2-MdmX conf 43.0 | Full FLuc ctr 47.0
O=C(Nc1ccc(Cl)cn1)c1cccc2ccccc12	Mdm2 MdmX PPI 52 | Mdm2-MdmX conf 42 | Full FLuc ctr 71
Cc1ccccc1-c1nc(-c2ccc(NC(=O)c3ccc4c(c3)OCO4)cc2)no1	none
